# Measurements from PubChem BioAssay AID651957 (The Scripps Research Institute Molecular Screening Center, 2012).
# Out of some 370,000 compounds screened, about 620 (0.17%) were called active.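 How the source made its calls: active means inhibition above the mean inhibition of all tested compounds plus 3 SD, set per campaign (cut at about 52% in these data); inactive means the rest.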 The list comes from a sample in which actives are over-represented; it also holds similar structures and randomly drawn compounds.
# Molecular target: Nuclear receptor coactivator 2 (Homo sapiens) (UniProt Q15596)
# Sequence (Q15596 whole entry, looked up, the tested form may be a part): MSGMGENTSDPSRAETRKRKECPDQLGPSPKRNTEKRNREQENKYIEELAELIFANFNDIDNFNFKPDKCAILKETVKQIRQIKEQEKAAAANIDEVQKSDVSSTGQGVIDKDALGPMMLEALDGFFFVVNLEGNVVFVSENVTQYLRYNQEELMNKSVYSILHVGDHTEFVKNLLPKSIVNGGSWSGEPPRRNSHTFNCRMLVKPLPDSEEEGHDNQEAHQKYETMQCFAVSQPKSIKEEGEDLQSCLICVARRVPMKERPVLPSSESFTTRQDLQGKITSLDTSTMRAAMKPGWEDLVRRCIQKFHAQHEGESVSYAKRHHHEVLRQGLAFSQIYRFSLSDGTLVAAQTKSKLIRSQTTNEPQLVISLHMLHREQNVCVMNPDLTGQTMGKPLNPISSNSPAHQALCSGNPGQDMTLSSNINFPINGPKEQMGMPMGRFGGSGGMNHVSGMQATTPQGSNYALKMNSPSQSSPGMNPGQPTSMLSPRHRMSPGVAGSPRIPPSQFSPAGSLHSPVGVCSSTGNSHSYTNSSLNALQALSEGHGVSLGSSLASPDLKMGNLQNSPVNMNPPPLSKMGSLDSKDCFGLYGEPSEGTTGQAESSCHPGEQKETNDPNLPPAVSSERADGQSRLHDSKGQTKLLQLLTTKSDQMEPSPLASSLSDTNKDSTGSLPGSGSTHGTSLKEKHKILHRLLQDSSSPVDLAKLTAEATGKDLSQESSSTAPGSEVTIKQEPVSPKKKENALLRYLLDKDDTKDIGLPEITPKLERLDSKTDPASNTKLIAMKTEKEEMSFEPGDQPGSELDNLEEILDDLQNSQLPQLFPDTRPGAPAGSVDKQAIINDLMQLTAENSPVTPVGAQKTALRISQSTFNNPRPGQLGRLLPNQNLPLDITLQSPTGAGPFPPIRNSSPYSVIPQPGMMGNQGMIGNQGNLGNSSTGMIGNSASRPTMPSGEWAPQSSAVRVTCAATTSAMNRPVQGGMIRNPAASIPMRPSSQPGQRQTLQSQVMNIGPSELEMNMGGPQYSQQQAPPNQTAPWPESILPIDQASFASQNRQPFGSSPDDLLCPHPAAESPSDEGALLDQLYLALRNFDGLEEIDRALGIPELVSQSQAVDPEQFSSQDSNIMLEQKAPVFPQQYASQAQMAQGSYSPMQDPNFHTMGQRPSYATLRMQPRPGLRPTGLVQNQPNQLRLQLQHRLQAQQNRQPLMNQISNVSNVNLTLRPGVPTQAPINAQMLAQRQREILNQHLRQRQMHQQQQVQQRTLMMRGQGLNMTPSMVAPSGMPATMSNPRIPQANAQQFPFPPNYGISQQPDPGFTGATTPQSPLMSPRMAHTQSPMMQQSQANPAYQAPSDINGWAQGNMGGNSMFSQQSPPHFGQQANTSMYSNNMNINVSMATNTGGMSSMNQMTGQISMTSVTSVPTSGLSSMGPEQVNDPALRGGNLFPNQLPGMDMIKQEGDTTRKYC
# Experiment: inhibition of GAL4-SRC2 driven luciferase reporter, primary screen, SRC2 inhibitor project, cell-based, luminescence (AID 651957);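 further: 0% = DMSO treated cells and 100% = cells given Gossypol at 36 µM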
# Conditions: HEK293 GAL4-SRC2 luciferase reporter, at 9 µM, active compounds read high
row,SMILES,inhibition
1,CCC(C)(O)C(=O)OC1C(=O)OC2CC3C(C)=CC(=O)C(O)C3(C)C3C4(O)OCC23C1C(C)C4O (stereo not given),74.8% (active)
2,CC1([N+](=O)[O-])COP(=O)(Nc2ccc(F)cc2)OC1 (stereo not given),-54.9% (inactive)
3,C[C@]12CC[C@H](O)C[C@H]1CC[C@@H]1C2CC[C@]2(C)[C@@H](C3=CC(=O)OC3)[C@@H](O)C[C@]12O (stereo not given in full),10.7% (inactive)
4,COC1C(O)C(C)OC(OC2CCC3(C=O)C(CCC4C3CCC3(C)C(C5=CC(=O)OC5)CCC43O)C2)C1O (stereo not given),55% (active)
5,Cc1ccccc1CCC[C@@H](CC1CCCCC1)CN(C)C(=O)Oc1ccccc1,-0.22% (inactive)
6,Brc1ccc2c(c1)CNCc1cnnn1-2,-46.2% (inactive)
7,CCN1CCN(C(=O)Cc2coc3cc(C)cc(C)c23)CC1,-5.27% (inactive)
8,COP(=O)(Sc1ccccc1)C(Cc1ccccc1)NC(=O)OCc1ccccc1 (stereo not given),2.58% (inactive)
9,O=C(COc1ccc2ccccc2c1)N1CCN(Cc2ccncc2)CC1,9.05% (inactive)
10,CC(C)n1c(=O)c(C=Nc2ccc(Br)cc2)c(O)n(Cc2ccco2)c1=O,8.44% (inactive)
